# Compound activity deposited in PubChem BioAssay by several laboratories.
# APOBEC3A inh: human APOBEC3A DNA deaminase inhibition; inhibition, % at 20 µM; 0.41% of 330,000 active; recombinant A3A, FAM/TAMRA ssDNA deamination fluorescence; P31941;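 active = at least 40% inhibition at 20 µM here, with at most 30% in a related deaminase screen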;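 note: plate controls were A3A with DMSO for no effect and wells lacking A3A enzyme for full effect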
# APOBEC3G inh: blocks human APOBEC3G single-stranded DNA deamination. inhibition, % at 20 µM. recombinant A3G, ssDNA deamination FAM/TAMRA fluorescence. AID 493012. 0.28% of 330,000 active;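 active = inhibition of at least 40% at 20 µM, with no more than 30% in the related APOBEC3A deaminase screen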;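 note: plate controls were DMSO wells with A3G for no effect and wells lacking A3G enzyme for full effect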
# GRK2 aptamer HTS: human GRK2 inhibition via aptamer displacement; bead flow cytometry, FAM-aptamer displacement from GRK2; inhibition of aptamer binding, % at 10 µM; 0.59% of 330,000 active; AID 488847;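 active = inhibition of aptamer binding above 40%, roughly 3 SD of noise, on plates passing a quality check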;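 note: median bead fluorescence of bound FAM aptamer so fluorescent compounds give negative values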
# Target sequence (P25098 whole entry, looked up): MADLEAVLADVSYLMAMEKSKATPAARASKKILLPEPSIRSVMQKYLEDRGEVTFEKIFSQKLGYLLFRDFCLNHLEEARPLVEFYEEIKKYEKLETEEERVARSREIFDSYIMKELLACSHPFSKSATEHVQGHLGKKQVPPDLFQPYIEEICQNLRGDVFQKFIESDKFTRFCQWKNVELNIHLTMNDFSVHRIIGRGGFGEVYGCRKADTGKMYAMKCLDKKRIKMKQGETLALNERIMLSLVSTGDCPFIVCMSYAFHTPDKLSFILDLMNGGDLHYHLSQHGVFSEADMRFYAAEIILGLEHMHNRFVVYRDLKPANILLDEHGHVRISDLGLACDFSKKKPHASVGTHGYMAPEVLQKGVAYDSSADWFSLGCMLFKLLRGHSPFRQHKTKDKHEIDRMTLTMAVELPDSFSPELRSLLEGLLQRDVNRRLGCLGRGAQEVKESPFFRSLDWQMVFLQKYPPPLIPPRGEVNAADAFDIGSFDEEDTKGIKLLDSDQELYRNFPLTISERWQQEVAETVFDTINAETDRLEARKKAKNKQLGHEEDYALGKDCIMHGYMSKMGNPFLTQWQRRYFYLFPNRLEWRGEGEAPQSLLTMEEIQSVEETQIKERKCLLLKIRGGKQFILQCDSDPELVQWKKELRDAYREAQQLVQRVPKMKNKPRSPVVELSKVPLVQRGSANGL
# VLA-4 inh: inhibition in a human VLA-4 binding assay | VLA-4 expressing cells, ligand binding flow cytometry | inhibition, % (about 7 µM as worked out from the volumes in the protocol) | 0.2% of 330,000 active; in the data active = inhibition above about 50%
# GRK2 CP1: human GRK2 inhibition confirmation, cherry pick 1; shares compounds with GRK2 aptamer HTS; bead-bound GRK2, FAM-aptamer displacement, flow cytometry; aptamer displacement, % at 10 µM; 4% of 2,000 active; AID 504451;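 active = aptamer displacement above 40%, near three times the noise of non-fluorescent compounds, on plates passing quality checks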;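 note: negative values mostly reflect intrinsic compound fluorescence rather than true enhancement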
# Aptamer quench 1: fluorescent aptamer quenching in GRK2 counter-screen dose response. Fluorescent RNA aptamer beads, flow cytometry; hits give high values. shares compounds with GRK2 aptamer HTS. 110 tested, under 10 active. fluorescence change (kMESF span), kMESF (test concentration not listed);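 active = compounds whose bead fluorescence drops by more than 37 kMESF across the dose range, marking them as dye quenchers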
# Aptamer quench SP: counter-screen for GRK2 aptamer inhibitors: fluorescent aptamer quenchers | shares compounds with GRK2 aptamer HTS | Carboxyfluorescein RNA aptamer on beads, flow cytometry quenching; hits give low values | fluorescence response (% of DMSO), % at 10 µM | 2,000 tested, under 10 active;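 active = compounds that quench the bead-bound fluorescent RNA probe, cutting fluorescence to under half of the solvent control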;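 note: counterscreen run without GRK2 so only probe quenching by compound is measured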
# GRK2 confirm 2: confirmation of human GRK2 inhibitors binding RNA aptamer site | shares compounds with GRK2 aptamer HTS | bead-bound GRK2, FAM-aptamer displacement, flow cytometry | inhibition of aptamer binding, % at 10 µM | 360 tested, under 10 active | AID 504782;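 active = inhibition of aptamer binding above 40%, about triple the noise seen with nonglowing compounds, on plates passing quality control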;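 note: negative values mostly come from compounds that fluoresce themselves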
# FAM quench CP2: quenches fluorescent RNA aptamer, GRK2 hit artifact. shares compounds with GRK2 aptamer HTS. carboxyfluorescein RNA aptamer beads, flow cytometry quenching; hits give low values. fluorescence response vs DMSO, % at 10 µM. 360 tested, under 10 active. AID 588494;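 active = response vs DMSO under 50%, meaning signal dropped by over half, treated as fluorescence quencher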;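 note: labelled aptamer on streptavidin beads without GRK2 as a quench counter-screen; 100% = bead fluorescence of DMSO wells and lower means quenching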
# * hit, by the source's call; i = inactive; nt = no result shown. This is a sample that favours compounds with a hit; in the whole collection about 1.4% have one here.
SMILES,APOBEC3A inh,APOBEC3G inh,GRK2 aptamer HTS,VLA-4 inh,GRK2 CP1,Aptamer quench SP,others
COc1ccc(C(=O)Nc2cccc(C(=O)NCc3ccccc3)c2)cc1,-3.9,-7.2,0.0,-2.9,2.3,100.2,
O=Cc1ccccc1OCCN1CCCC1=O,-7.0,-3.8,9.0,-5.2,nt,nt,
Cc1noc(C)c1COc1ccc(C(=O)NNC(=O)c2ccccc2F)cc1,0.2,0.6,1.0,5.3,nt,nt,
CCOC(=O)c1c(NC(=O)CSc2nc3ccccc3o2)sc(C(C)=O)c1C,-4.0,-10.2,51.0*,-9.7,4.9,95.1,
Cc1ccc(CN(Cc2ccco2)C(=S)NCC(=O)O)cc1,-0.7,-2.7,0.0,18.3,nt,nt,
CCn1c(CC(=O)Nc2ccc(C)cc2)nnc1SCC(=O)N1CCOCC1,3.4,7.1,0.0,-6.5,nt,nt,
O=C(O)CC1NC(=S)N(c2ccccc2)C1=O (stereo not drawn),0.8,6.9,70.0*,-2.7,-0.6,102.6,
C[n+]1ccccc1/C=C/c1c(F)cccc1F,nt,nt,0.0,-0.7,nt,nt,
CCn1c(SC(C)C(=O)O)nc2sc3c(c2c1=O)CCC3 (stereo not drawn),68.6,35.2,68.0*,9.2,5.2,99.9,GRK2 confirm 2=9.0;FAM quench CP2=101.0
C=CCN1CCN(Cc2cnc(Cl)s2)CC1,-2.6,-4.9,1.0,-0.5,nt,nt,
O=[N+]([O-])c1cc(/C=N/n2c(-c3cccnc3)n[nH]c2=S)ccc1Cl,2.7,37.5,0.0,23.8,nt,nt,
COc1cc(/C=N/Nc2nc3ccccc3s2)cc([N+](=O)[O-])c1O,4.0,0.0,68.0*,-3.0,2.0,98.5,
CC(=O)Oc1ccc(Cl)cc1/C=C/c1cc(OC(C)=O)c2ccccc2n1,nt,nt,0.0,-35.5,nt,nt,
CC(CC(=O)Nc1ccc(Br)cc1F)S(=O)(=O)c1ccc2c(c1)NC(=O)CO2 (stereo not drawn),-2.7,-6.7,0.0,-0.1,nt,nt,GRK2 confirm 2=-7.8;FAM quench CP2=102.0
O=C(COC(=O)c1ccccc1NCCO)NCC1CCCCC1,7.9,-4.7,0.0,-9.7,nt,nt,
C#CCOCCOCCOCCNc1nc(N2CCN(C(=O)[C@H](Cc3cc4ccccc4[nH]3)n3cc([C@@H](N)CC(C)C)nn3)CC2)nc(N2CCN(C(=O)[C@H](Cc3cc4ccccc4[nH]3)n3cc([C@@H](N)CC(C)C)nn3)CC2)n1,3.2,18.1,70.0*,-1.8,-49.4,96.3,
CC(C)Cc1cc(C(=O)Nc2ccc3c(c2)OCO3)no1,-3.0,-0.8,74.0*,-19.3,-17.5,94.4,
CN(CC(=O)Nc1ccccc1Cl)C(=O)Cn1cc(C(F)(F)F)ccc1=O,6.3,-4.1,65.0*,2.1,0.3,96.1,
CC12C(=O)N(c3ccccc3C(=O)O)C(=O)C1C1C=CC2C1 (stereo not drawn),2.8,-3.7,79.0*,-10.1,2.6,93.6,
CC(=O)c1ccc(OCCCC(=O)NC2=NCCS2)cc1,1.2,1.8,39.0,-1.5,4.9,93.6,
Nc1ccc2nc(-c3ccc(Cl)cc3)[nH]c2c1,-4.4,-3.6,0.0,-71.7,nt,nt,
Cc1cc(C)c(NC(=O)CN2CCN3CCCC3C2)c(C)c1 (stereo not drawn),-3.2,-7.1,0.0,0.3,nt,nt,
Cc1ccc2sc(C)[n+](CCO)c2c1,-2.4,-0.7,100.0*,13.8,-1.8,97.5,
Cc1cc(C)cc(NC(=S)/C(=C(\[O-])c2ccc(Cl)s2)[n+]2cccc(C)c2)c1,0.1,-12.9,2.0,18.5,nt,nt,
CC(c1nnc(SCC(=O)Nc2cccnc2Cl)n1Cc1ccccc1)N(C)C (stereo not drawn),-1.2,-4.9,99.0*,12.7,2.8,91.1,
SMILES,APOBEC3A inh,APOBEC3G inh,GRK2 aptamer HTS,VLA-4 inh,GRK2 CP1,Aptamer quench SP,others
Nc1ccc2nc(-c3cccc(-c4nc5ccc(N)cc5[nH]4)c3)[nH]c2c1,17.7,39.4,99.0*,-10.7,-53.1,89.6,
CCOc1cc(N2CCOCC2)c(OCC)cc1NC(=O)c1cc(S(=O)(=O)N2CCOCC2)ccc1Cl,2.3,-5.7,nt,nt,0.8,97.6,
CC(C(=O)OCC(=O)N1CCN(c2ccccc2)CC1)N1C(=O)c2ccccc2C1=O (stereo not drawn),-2.9,-6.5,3.0,9.7,-1.0,100.4,
COc1ccc(-c2cc(C(=O)NCCN3CCOCC3)c3cc(C(C)C)ccc3n2)cc1,-6.1,-7.0,1.0,0.6,nt,nt,
O=C(Nc1ccc(Cl)c(Cl)c1)C1CCCCC1,-5.8,-12.1,0.0,-2.8,nt,nt,
O=C(Nc1cccc(Cl)c1)c1nc[nH]c1C(=O)NCCCNC(=O)c1[nH]cnc1C(=O)Nc1cccc(Cl)c1,-5.4,-7.0,0.0,-38.8,nt,nt,
COc1ccc(C(=O)C2CCCN(Cc3cnc(N4CCOCC4)s3)C2)cc1F (stereo not drawn),-5.2,-4.5,0.0,0.9,-2.2,100.1,
CC1Cc2ccccc2N1C(=O)CSc1nc2cc3c(cc2cc1C#N)OCO3 (stereo not drawn),5.6,0.2,2.0,0.9,nt,nt,
NNc1ccc2nnc(C(F)(F)C(F)(F)C(F)(F)F)n2n1,-3.7,-5.9,80.0*,9.3,0.4,97.0,
COc1ccc(NC(=O)c2ccc(-c3ccc(-c4noc(C)n4)cc3C)cc2)cc1N1CCN(C)CC1,1.3,3.8,6.0,5.8,-11.4,97.1,
CC(C)(C)n1nc2c(c1NC(=O)c1ccccc1C(F)(F)F)CS(=O)(=O)C2,-1.0,-0.6,0.0,-0.4,nt,nt,
O=C(NCc1ccccn1)C1COc2ccccc2O1 (stereo not drawn),-2.2,-4.9,90.0*,11.7,3.4,89.4,
CN(Cc1ccco1)c1ncnc2ccc(-c3ccc4c(ccn4C)c3)cc12,-1.3,-6.2,0.0,44.8,nt,nt,
CCOCCc1nnc(NC(=O)CCS(=O)(=O)c2ccccc2)s1,6.7,8.7,5.0,5.5,5.9,97.4,
Cc1cc(-c2ccc(Cl)cc2)n2nc(C)cc2n1,0.0,-4.3,45.0*,-3.8,-4.8,102.3,
Cc1nc2ccccc2c(=O)n1NC(=O)c1cccc([N+](=O)[O-])c1,-0.9,-0.7,98.0*,11.2,-9.6,96.0,
COc1ccc(OC)c(Nc2nc(-c3sc(N)nc3C)cs2)c1,-2.8,-1.0,2.0,4.2,nt,nt,
NC(=O)c1ccccc1OCC(=O)NS(=O)(=O)c1ccccc1,2.0,-1.5,0.0,-6.7,nt,nt,
O=C(c1ccccc1)c1c2c(cc3sc4ccccc4[n+]13)-c1cccc3cccc-2c13,nt,nt,76.0*,i,69.8*,110.4,Aptamer quench 1=-5.5
